This is a sample that favours compounds with a hit; in the whole collection about 6.3% have one here.
TIM10 inh – TIM10 yeast growth inhibition; S. cerevisiae TIM10 strain growth, BacTiter-Glo luminescence, 24 h; inhibition, % at 10 µM; 330,000 compounds, 1.4% hits;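 active = inhibition of 40% or more at the single tested concentration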;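 note: wild-type TIM10 isogenic control strain grown at permissive 25 °C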
tim23-1 inh – inhibits growth of tim23-1 mutant yeast | S. cerevisiae tim23-1 growth, BacTiter-Glo luminescence, 24 h | inhibition, % at 20 µM | 330,000 compounds, 1.3% hits | AID 463212;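 active = growth inhibition of the mutant yeast at or above 50%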;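 note: temperature-sensitive mutant grown at 25 °C; plate controls were DMSO-treated mutant yeast for no effect and medium wells lacking yeast for full effect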
Mdm2-MdmX inh – human Mdm2/MdmX binding inhibition | SaOS-2 split-luciferase Mdm2/MdmX complementation, luminescence | inhibition, % at 8 µM | 330,000 compounds, 3% hits;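 active = inhibition of at least 50% at 8 µM in the primary screen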
Target sequence (O15151 whole entry, looked up): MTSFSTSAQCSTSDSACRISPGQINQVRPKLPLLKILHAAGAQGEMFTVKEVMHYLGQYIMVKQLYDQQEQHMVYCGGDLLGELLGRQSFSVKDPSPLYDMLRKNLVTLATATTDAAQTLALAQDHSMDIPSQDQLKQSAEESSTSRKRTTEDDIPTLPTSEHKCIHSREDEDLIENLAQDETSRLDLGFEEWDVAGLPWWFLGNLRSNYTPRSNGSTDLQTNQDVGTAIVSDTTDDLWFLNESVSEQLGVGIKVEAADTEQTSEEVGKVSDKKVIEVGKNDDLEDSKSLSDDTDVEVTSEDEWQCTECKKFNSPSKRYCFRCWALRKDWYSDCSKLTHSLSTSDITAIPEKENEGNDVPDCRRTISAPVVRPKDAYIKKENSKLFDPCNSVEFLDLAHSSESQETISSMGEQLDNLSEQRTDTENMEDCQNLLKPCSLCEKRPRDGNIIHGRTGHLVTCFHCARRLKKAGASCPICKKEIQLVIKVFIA
Target sequence (Q00987 whole entry, looked up): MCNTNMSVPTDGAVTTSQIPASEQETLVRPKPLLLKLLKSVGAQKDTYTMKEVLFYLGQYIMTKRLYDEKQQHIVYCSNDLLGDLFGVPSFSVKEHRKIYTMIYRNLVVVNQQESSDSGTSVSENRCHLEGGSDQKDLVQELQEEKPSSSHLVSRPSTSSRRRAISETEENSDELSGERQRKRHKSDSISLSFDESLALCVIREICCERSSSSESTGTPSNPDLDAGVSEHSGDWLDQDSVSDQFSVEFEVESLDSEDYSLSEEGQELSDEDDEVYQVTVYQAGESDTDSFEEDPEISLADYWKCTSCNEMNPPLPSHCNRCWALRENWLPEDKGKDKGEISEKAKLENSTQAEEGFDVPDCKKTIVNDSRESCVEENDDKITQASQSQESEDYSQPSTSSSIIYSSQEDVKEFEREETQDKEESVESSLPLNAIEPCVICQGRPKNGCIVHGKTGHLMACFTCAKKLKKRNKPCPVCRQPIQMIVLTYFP
MPTP inh – inhibitors of mitochondrial permeability transition pore; isolated mouse mitochondria, Ca2+ swelling absorbance, 30 min; inhibition, % at 10 µM; 360,000 compounds, 1.4% hits; AID 602449;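 active = inhibition of 50% or more, scaled per plate between neutral and stimulator controls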;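 note: 0% = DMSO wells given calcium and 100% = 1 mM EGTA wells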
tim10-1 inh – tim10-1 yeast growth inhibition; S. cerevisiae tim10-1 ts strain growth, BacTiter-Glo, 24 h; inhibition, % at 20 µM; 330,000 compounds, 2.2% hits; AID 463190;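 active = inhibition of at least 40%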;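 note: mutant grown at 25 °C; 0% = DMSO wells with yeast and 100% = wells holding no yeast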
tim23-1 confirm – confirmation of tim23-1 mutant yeast growth inhibitors; shares compounds with tim23-1 inh; S. cerevisiae tim23-1 growth, BacTiter-Glo luminescence, 24 h; inhibition, % at 20 µM; 4,400 compounds, 83% hits; AID 463218;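 active = inhibition above about 39% in either of two replicate wells at 20 µM, limit read from the data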;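 note: temperature-sensitive tim23-1 mutant grown at 25 °C; 0% = DMSO wells with yeast and 100% = medium wells without yeast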
* = called active by the depositor; · = no result shown.

SMILES | TIM10 inh | tim23-1 inh | Mdm2-MdmX inh | MPTP inh | tim10-1 inh | tim23-1 confirm
CCN(CC)c1ccc2cc(C(N)=O)c(=N)oc2c1 | -36 | 7 | 21 | 0 | -37 | ·
Cc1cc(C)c(C(=O)c2cccs2)c(C)c1 | · | · | · | -3 | · | ·
Cc1ccc(S(=O)(=O)c2c(C)nn(C(C)(C)C)c2OC(=O)c2cccs2)cc1 | 24 | 51* | 42 | 0 | 30 | 39
CC(=C/c1ccccc1)/C=N/NC(=O)c1cccs1 | 35 | 64* | -157 | 3 | -1 | 55*
Cc1ccc(Sc2ccc(CO)cc2[N+](=O)[O-])cc1 | 30 | 53* | 12 | 5 | 32 | 52*
COc1cc([N+](=O)[O-])cc(/C=N/NC(=O)CSc2nnc(-c3ccccc3)n2C)c1O | 13 | -4 | 26 | · | 1 | ·
CC(C)(C)c1csc(N/N=C/c2ccc(O)cc2)n1 | 24 | 57* | -66 | 2 | 30 | 39
COc1ccc(Nc2c(-c3ccc(C)cc3)nc3cnccn23)cc1 | 10 | 35 | -12 | 2 | 14 | ·
COC(=O)c1sccc1NC(=O)Nc1ccc(C)c(C)c1 | 33 | 60* | -13 | -1 | 36 | 49*
COc1ccc(C/C(N)=N/OC(=O)Cc2ccc(OC)c(OC)c2)cc1 | 12 | 12 | 10 | -1 | 13 | ·
Cc1ccc(S(=O)(=O)N2C[C@@H]3[C@H]4CC[C@H](C4)[C@@H]3[C@@H](C)[C@H]2c2ccco2)cc1 | 8 | 50* | 23 | 0 | 28 | 34
CC(=O)Nc1ccc(CN(C)c2c(C)nc3ccc(C(=O)N(C)Cc4ccco4)cn23)cc1 | · | · | · | -4 | · | ·
CCc1nc2c(OCc3cc(Cl)cc(Cl)c3)cccn2c1N(C)C(=O)c1cccc(OC)c1 | · | · | · | 0 | · | ·
COc1cc(/C=C/C(=O)OCC(=O)NCc2ccccc2OC)ccc1O | -10 | 89* | 7 | 0 | -10 | 17
COc1ccc(-c2nc3c(C)cc(Br)cn3c2Cc2ccc(C)cc2)cc1OC | · | · | · | -1 | · | ·
O=C(CNC(=O)C12CC3CC(CC(C3)C1)C2)OCc1ccc(F)cc1Cl | 28 | 52* | 33 | -2 | 22 | 60*
COc1ccc(/C=C(\C#N)c2nc3ccccc3[nH]2)cc1O | -4 | 51* | -7 | 1 | -29 | 43*
CC(C)Nc1nc(NCc2ccccc2)c2sccc2n1 | · | · | · | 3 | · | ·
O=c1ccn(C2CCCCC2)c(=O)[nH]1 | · | · | · | -2 | · | ·
C/C(=N\NC(=O)c1ccc(Cl)cc1)c1cccc(NC(=O)c2cccnc2)c1 | 1 | -18 | -11 | -1 | -7 | ·
CCOc1ccc2c3c(c(=O)oc2c1OCC)CCCC3 | 20 | 52* | 23 | 2 | 39 | 39*
CCCC(=O)Nc1cccc(NC(=O)Cc2ccc(Cl)cc2)c1 | · | · | · | 2 | · | ·
N#C/C(=C/c1ccc(N2CCOCC2)o1)c1nc2ccccc2[nH]1 | 34 | 57* | -137 | -1 | 18 | 66*
CCN(CC)C(=O)C1=C(C)N(CCCOC)C(=O)C(CC(=O)NCCCCc2ccccc2)C1 (centres undefined) | · | · | · | 0 | · | ·
Cc1cc(C(=O)N2CCC2(C)C(=O)Nc2ccc3[nH]ncc3c2)nn1C (centres undefined) | · | · | · | -1 | · | ·
SMILES | TIM10 inh | tim23-1 inh | Mdm2-MdmX inh | MPTP inh | tim10-1 inh | tim23-1 confirm
Cc1ccc(C(=O)O/N=C2/CC3CCC2(C)[C@@]3(C)CBr)cc1 (some centres undefined) | 8 | 44 | 34 | -1 | 37 | ·
CC(C)C[C@H]1COc2cccc(N3CCSCC3)c2S(=O)(=O)N1 | · | · | · | 0 | · | ·
O=C1C=C(c2cccc(Cl)c2O)C[C@@H](c2ccc(Cl)cc2)C1 | 3 | 57* | 1 | 20 | 16 | 40*
Cc1ccc(C(=O)CSc2nnnn2Cc2ccccc2)cc1C | 16 | 51* | 8 | 1 | 22 | 49*
COc1cccc(CNC(=O)[C@@H]2CCCN2C(=O)[C@H]2CCCCN2C(=O)c2ccccc2)c1 | · | · | · | 1 | · | ·
O=C(Nc1ccc(Nc2ccccc2)cc1)c1ccccc1F | -31 | 64* | -59 | 0 | -55 | 61*
OCc1cn(-c2ccccc2)nc1-c1ccc(Br)cc1 | -3 | 67* | -59 | 1 | -7 | 28
Nc1cc(S(=O)(=O)Nc2ccccc2Cl)ccc1N1CCCCC1 | 31 | 58* | -31 | 45 | 36 | 62*
CC1Cc2ccccc2N1C(=O)COC(=O)c1ccc([N+](=O)[O-])o1 (centres undefined) | 34 | 57* | 18 | -3 | 34 | 48*
Cc1cc(NC(=O)CS(=O)(=O)c2cn(Cc3cccc(C(F)(F)F)c3)c3ccccc23)no1 | · | · | · | 3 | · | ·
N#CC(=Nc1cccc(F)c1)C1=C(O)c2ccccc2C1=O | · | · | · | -2 | · | ·
COc1ccc(C)cc1S(=O)(=O)N1CCCC(N2CCN(c3ccccc3)CC2)C1 (centres undefined) | · | · | · | 0 | · | ·
CC(C)C(=O)Nc1ncc(Cc2cccc(Cl)c2)s1 | 31 | 55* | 16 | -1 | 38 | 40*
COc1ccc(N(C(=O)CNC(=O)c2cccs2)C(C(=O)NC2CCCC2)c2cccnc2)cc1 (centres undefined) | 12 | 50* | 17 | -2 | 7 | 14
O=Cc1cccnc1SCc1ccccc1 | 15 | 57* | 48 | -4 | 17 | 61*
CCN1CCN(C(=O)c2cc3c(-c4ccc(Cl)cc4)nn(C)c3s2)CC1 | 12 | 9 | 31 | -1 | 35 | ·
Cc1cc(F)ccc1-c1cc(C(=O)NCc2ccco2)[nH]n1 | · | · | · | 0 | · | ·
COc1ccc(C(=O)OCc2ccccc2C#N)cc1S(=O)(=O)N1CCOCC1 | · | · | · | 1 | · | ·
CC1=C(C(=O)N(C)C)CC(CC(=O)NC2CCCC2)C(=O)N1CCC1=CCCCC1 (centres undefined) | · | · | · | -1 | · | ·
CCN1C(=O)CC(N2CCC(Nc3ccc(OC)cc3)CC2)C1=O (centres undefined) | -5 | 9 | 5 | 1 | 0 | ·
Cc1ccc(C(=O)N/N=C/c2ccc(-c3ccc(Br)cc3[N+](=O)[O-])o2)o1 | 24 | 50* | 6 | 0 | 17 | 67*
CCCc1c(C)nn(C(=O)/C(C#N)=N/Nc2ccccc2[N+](=O)[O-])c1C | -5 | -17 | 18 | 1 | -35 | ·
Cn1c(SC/C=C/c2ccccc2)nnc1-c1cccs1 | -4 | 57* | 11 | 2 | 6 | 45*
CCOC(=O)C1Nc2c(cc(C(F)(F)F)cc2[N+](=O)[O-])C2c3ccccc3CC12 (centres undefined) | 2 | 10 | 25 | 1 | 13 | ·
CCCNC(=O)C1(C)CCN(C(=O)COc2ccc(Cl)cc2Cl)C1 (centres undefined) | · | · | · | 1 | · | ·
Cc1ccc2nc(-c3cccc(Br)c3)c(Cc3cccc(Cl)c3)n2c1 | · | · | · | -1 | · | ·

Source: PubChem BioAssay
